# Screens deposited in PubChem by several laboratories.
# Rows were chosen to be rich in hits. Some 3.9% of all compounds tested hit in one or more screens of this group.
# ALR inh = inhibitors of human ALR sulfhydryl oxidase, primary screen, biochemical, H2O2 detection, HRP-luminol luminescence, single point; purified ALR, DTT oxidation; inhibition, % (no concentration beside the values); actives 3.8% (n = 290,000); AID 485317, 2010;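 active = mean replicate inhibition above about 79%, with every replicate also reaching it, limit read from the data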
# SUMO HTRF inh = inhibitors of in vitro SUMOylation cascade, primary screen, biochemical, HTRF, uHTS. SUMO-conjugating enzyme UBC9 (Homo sapiens), P63279. HTRF SUMOylation assay, SAE1/SAE2 + UBC9. inhibition, % at 35 µM. actives 0.36% (n = 290,000); in the data active = inhibition above about 50%, passing the limit was not always enough
# Cardio protect = cardioprotection against H2O2-induced cell death, primary screen, uHTS, H9c2 cells, ATPLite luminescence. protection from H2O2 cell death, % at 20 µM. H9c2 cardiomyocytes, H2O2 injury protection, 2 h. actives 0.63% (n = 360,000);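 active = compounds giving at least 50% protection of heart cells from peroxide-induced death in the single-dose screen, raw or plate-pattern-corrected value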;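 also: 0% = DMSO wells with peroxide and 100% = DMSO wells without peroxide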
# NTR1 ag = agonists of human NTR1, primary screen, imaging, U2OS cells, beta-arrestin-GFP, high content; actives 0.17% (n = 330,000); activation, % at 20 µM; AID 493036, 2011; Neurotensin receptor type 1 (Homo sapiens), P30989; NTR1-U2OS beta-arrestin-GFP spot imaging, agonist mode;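 active = activation at or above 40% of the spot to cytoplasm intensity ratio, with at least 20 cells analyzed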;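 also: 0% = DMSO without peptide and 100% = 100 nM NTR1 peptide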
# Target sequence (P30989 whole entry, looked up): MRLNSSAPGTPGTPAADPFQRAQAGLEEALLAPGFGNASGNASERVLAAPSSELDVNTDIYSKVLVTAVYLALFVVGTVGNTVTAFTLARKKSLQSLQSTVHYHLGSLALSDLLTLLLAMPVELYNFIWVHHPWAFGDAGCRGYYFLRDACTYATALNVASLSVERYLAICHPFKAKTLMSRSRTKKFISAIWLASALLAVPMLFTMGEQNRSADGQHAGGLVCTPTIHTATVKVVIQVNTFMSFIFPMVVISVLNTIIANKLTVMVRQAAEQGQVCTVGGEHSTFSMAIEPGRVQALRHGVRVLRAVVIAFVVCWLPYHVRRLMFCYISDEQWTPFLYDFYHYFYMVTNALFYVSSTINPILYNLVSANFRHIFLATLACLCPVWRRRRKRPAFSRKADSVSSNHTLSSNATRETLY
# Starred values were filed as active, the others as inactive; / = not tested or not shown.
SMILES,ALR inh,SUMO HTRF inh,Cardio protect,NTR1 ag
CN(C)S(=O)(=O)c1cccc(-c2cn3cc(Cl)ccc3n2)c1,98*,9,0,2
COc1ccc2c(c1)c(=O)oc1c(C)c(OCC(=O)N3CCc4ccccc4C3)ccc12,-9,31,-9,15
Nc1nc(CN2CCN(c3cccc(Cl)c3)CC2)nc(N2CCCc3ccccc32)n1,0,-13,21,14
O=C(CNC(=O)c1ccc2c(c1)OCO2)NCCOc1ccc(Cl)cc1,-4,/,2,-1
CCOC(=O)c1c(C)n(C(=O)c2ccco2)c(=O)n1C(=O)c1ccco1,97*,11,21,2
COc1ccc(-n2cc(-c3ccccc3)c3c(NCCCN4CCOCC4)ncnc32)cc1,/,1,12,1
COc1cc(NC(=O)c2cccs2)c(C(=O)OCC(=O)c2cc(C)n(-c3ccccc3)c2C)cc1OC,-2,20,-2,0
Clc1c(-c2nnc3n2CCC3)sc2ccccc12,-4,15,-13,1
CCC(C)Nc1nc2c(c(=O)[nH]c(=O)n2C)n1CCOc1ccccc1 (stereo not given),98*,12,-2,1
CCOc1ccc(S(=O)(=O)NCCC(=O)N2CCN(c3ccccc3O)CC2)cc1,98*,/,-3,1
Nc1ncnc2c1ncn2[C@@H]1O[C@H](CNC(=O)[C@@H](N)Cc2ccc(C(=O)c3ccccc3)cc2)[C@@H](O)[C@H]1O,/,/,-2,/
COc1ccc2nc(NC(=O)CSc3n[nH]c(N)n3)sc2c1,90*,/,-16,0
O=C(NCCCn1ccnc1)C(=O)NCC(c1cccnc1)N1CCN(c2ccccc2)CC1 (stereo not given),99*,8,2,-2
COc1ccc(CN(CC(=O)NC2CCCCC2)C(=O)CCC(=O)Nc2nccs2)cc1,-3,9,1,0
Oc1ccc(C=Nc2ccc(N3CCOCC3)cc2)c(O)c1,99*,-6,13,-3
CN(CC(=O)Nc1ccccc1Cl)C(=O)CN1C(=O)C2CCCCC2C1=O (stereo not given),-4,/,4,3
Oc1ccc(Nc2nc(-c3ccccc3F)nc3ccccc23)cc1,100*,3,1,2
Cc1ccc(N2C(=O)CS/C2=N\C(=S)Nc2ccccc2)cc1,90*,15,-5,0
COc1ccc(CN2CCN(C(=O)CCC(=O)Nc3nnc(C(F)(F)F)s3)CC2)cc1F,-2,19,-1,0
CCN(CC)c1ccc(/C=N/NC(=O)CNC(=O)C2COc3ccccc3O2)c(O)c1 (stereo not given),62,51*,66*,10
Nc1n[nH]c2cc(=O)n(-c3cccc(C(F)(F)F)c3)nc12,93*,1,4,0
Cc1ccc(C(=O)CC(C(=O)O)c2cn(CCC#N)c3ccccc23)cc1 (stereo not given),96*,8,-2,1
O=C(CSc1cccc[n+]1[O-])Nc1ccc2c(c1)OCCO2,87*,4,3,0
CCOC(=O)N/N=C/c1ccc(F)cc1,16,11,6,0
O=C(CCc1nc2ccccc2c(=O)[nH]1)Nc1ccc(F)cc1,-13,-11,62*,1
SMILES,ALR inh,SUMO HTRF inh,Cardio protect,NTR1 ag
Cc1ccc(CSCCNC(=O)CSCc2ccc([N+](=O)[O-])cc2)cc1,-9,-7,7,0
CCOc1ccc(/C=C/C(=O)c2cc(Br)ccc(=O)c2O)cc1,96*,22,53*,/
Cc1cccc(NC(=O)CN(C)CC(=O)NC(c2ccccc2)c2ccccc2)c1C,5,/,7,1
COc1ccc(Br)c(Cn2c(C)c(C(=O)NCc3ccc(F)cc3)sc2=O)c1,/,/,-2,/
C/C(=N\NC(=O)c1c(Br)c(C)nn1C)c1ccc(NC(=O)c2ccoc2C)cc1,1,18,52*,1
COc1ccccc1-c1nnc(Nc2nc3c(OC)cccc3s2)o1,-2,-22,1,-2
Cc1ccc(C(=O)Nc2ccncc2)c(Cl)c1,/,1,-4,1
Brc1ccccc1-n1nnc(-c2nccs2)n1,-6,8,-14,-2
